# Results published in PubChem BioAssay (NCI).
# Compounds without any hit were thinned out: in the full panel of roughly 83,000, 20% have a hit.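 Results are percent growth after 48 hours of single-concentration exposure. 100 means growth as in untreated cells, lower positive values show inhibition; negative values down to -100 show cell death.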 Values without a mark were called inactive. Activity calls are given as the source filed them. Rule for the calls: active = growth percent below 10; inactive = the rest.
# Key:
# Assay in all cases: NCI-60 one-dose screen, 48 h (100 = growth as untreated, 0 = no growth, -100 = all killed)
# Conditions in all cases: 10 µM unless noted
# HCT-15 colon = test system: HCT-15 colon
# HT29 colon = test system: HT29 colon
# SNB-75 CNS = test system: SNB-75 CNS
# SNB-19 CNS = test system: SNB-19 CNS
# U251 CNS = test system: U251 CNS
# PC-3 prostate = test system: PC-3 prostate
# SK-MEL-5 melanoma = test system: SK-MEL-5 melanoma
# UACC-62 melanoma = test system: UACC-62 melanoma
# LOX IMVI melanoma = test system: LOX IMVI melanoma
# SK-MEL-28 melanoma = test system: SK-MEL-28 melanoma
Structure (SMILES),growth (HCT-15 colon),growth (HT29 colon),growth (SNB-75 CNS),growth (SNB-19 CNS),growth (U251 CNS),growth (PC-3 prostate),growth (SK-MEL-5 melanoma),growth (UACC-62 melanoma),growth (LOX IMVI melanoma),growth (SK-MEL-28 melanoma)
Nc1c(C(=O)Nc2ccccc2)sc2nc3c(cc12)CCC3,55.7%,88%,65.5%,85.1%,70.9%,81%,68.7%,69.8%,89.1%,80.4%
O=C1Nc2cc(Cl)ccc2Oc2cc(Oc3ccccc3)ccc21,46.7%,17.4%,50.9%,72.7%,74.1%,75.2%,34.5%,59.6%,51.5%,71%
O=S(=O)(NCCCNc1nccc(-c2c(-c3ccc(O)cc3)nc3sccn23)n1)c1ccc(F)cc1,10% (active),7.73% (active),17.8%,35.1%,11.1%,19.3%,-85.1% (active),-1.06% (active),-29.4% (active),-6.84% (active)
COc1cc(OC)cc(-c2n[nH]nc2-c2ccc3c(c2)OCO3)c1,25.7%,1% (active),-8.14% (active),45.1%,7.92% (active),19.4%,20.2%,27.5%,34.4%,32%
CCCS(=O)(=O)c1nc(NC2CC2)cc(-c2ccc3c(ccn3C3CC(C)(C)NC(C)(C)C3)c2)n1,-71.4% (active),-48% (active),-16.2% (active),38.9%,-65.5% (active),17.4%,16.2%,-83.1% (active),-91.5% (active),-59.2% (active)
O=c1oc2cc(OS(=O)(=O)c3ccccc3)c(Cl)cc2c2c1CCCCCC2,84.6%,67.7%,83.1%,93.3%,87.5%,73.9%,77.9%,70.3%,90.1%,91.2%
CCCCCCCN(CCCCCCC)C(=N)c1ccc(OC)c2ccccc12,-81.4% (active),-78.8% (active),-98.2% (active),-80.7% (active),-90.5% (active),-92.3% (active),-93.2% (active),-76.5% (active),-98.7% (active),-82.9% (active)
C=C1C(=O)O[C@H]2[C@H]1CC/C(COC(=O)NCc1cc(OC)cc(OC)c1)=C\CC[C@@]1(C)O[C@@H]21,1.86% (active),-40.2% (active),59.3%,42.3%,40.7%,30.2%,84.9%,-44.9% (active),-31% (active),-20.2% (active)
COc1cc(/C=C\c2cc(OC)c(OC)c(OC)c2)cc(N/C=C\C(=O)c2c[nH]c3ccccc23)c1OC,-39% (active),-77.7% (active),34%,54.1%,58.7%,37.3%,54.2%,3.34% (active),-73.3% (active),-90% (active)
COc1ccc(S(=O)(=O)N2CCN(c3cc4c(cc3F)c(=O)c(C(=O)O)cn4C3CC3)CC2)c(OC)c1,97.2%,113%,85.7%,89.5%,102%,99.1%,82.6%,84.4%,61.7%,101%
CCOC(=O)C1=C(C)NC(=O)NC1c1ccc(OCC(=O)N/N=C/c2ccc(Cl)cc2)cc1 (stereo not given),97.5%,94.3%,79.1%,89.5%,91.9%,89%,97.1%,87.3%,98.2%,105%
COc1cccc(/C=C/C(=O)c2sc(Nc3ccc(O)cc3)nc2C)c1,83.7%,82%,84.1%,95.1%,89.6%,85.9%,95.4%,94.4%,87.5%,102%
COc1cc(NCCN=C(N)NC(N)=NC(C)C)c2ncccc2c1,100%,61.2%,63.8%,84%,79.7%,73.4%,37.2%,102%,89.2%,86.1%
C=CCOc1ccc(/C(O)=C2\C(=O)C(=O)N(c3nccs3)C2c2ccccc2F)cc1 (stereo not given),82.1%,108%,89.8%,102%,93%,114%,94.7%,76.6%,90.3%,107%
CC1=NN2C(=NC3=C(CCC/C3=C\c3ccc(Cl)cc3)C2c2ccc(Cl)cc2)S1 (stereo not given),89.3%,48.1%,100%,84.3%,85.9%,95.3%,96.6%,83%,60.6%,99.3%
CCCCCc1c(C)[nH]c(/C=c2\[nH]/c(=C3/C=c4ccccc4=N3)cc2OC)c1C,-29.8% (active),-13.4% (active),-22.6% (active),10.5%,-95.1% (active),-6.91% (active),-98.7% (active),-78.9% (active),-85.2% (active),-60.2% (active)
Cc1cc(C)c(S(=O)(=O)N2CCN(c3cc4c(cc3F)c(=O)c(C(=O)O)cn4C3CC3)CC2)c(C)c1,55.1%,28.3%,36.6%,66.3%,19.7%,67.9%,54.9%,76.6%,29.6%,69.1%
NC(C(=O)O)C(O)c1ccc(OCc2ccccc2)c(OCc2ccccc2)c1 (stereo not given),97.6%,97.3%,77.6%,97.1%,91%,89.1%,103%,97.8%,99.1%,110%
Cc1oc2nc[nH]c(=O)c2c1C(=O)/C=C/c1ccc(Cl)cc1Cl,50.6%,30.4%,44.6%,84%,85.1%,59.2%,81.6%,53.5%,52.2%,89.1%
O=C1N=C(c2c(-c3[nH]c(=O)c4ccc(Br)cc4c3O)c(O)c3ccccc3c2O)C(=O)c2cc(Br)ccc21,-36.3% (active),25.7%,-35.8% (active),4.13% (active),-57.9% (active),-60.5% (active),-9.06% (active),-48.9% (active),-67.5% (active),-47.8% (active)
O=C(COc1ccccc1)N1N=C(c2ccc(Cl)cc2)CC1c1c[nH]c2ccccc12 (stereo not given),62.1%,90.4%,66.6%,93.3%,58%,63.2%,85.5%,70.9%,59.1%,104%
C=C1C(=O)O[C@H]2[C@H]1CC/C(COC(=O)NCc1ccc(OC)cc1)=C\CC[C@@]1(C)O[C@@H]21,12.9%,-4.4% (active),96.4%,61.7%,67.4%,52.9%,87%,27.5%,13.9%,51.2%
COc1ccc(OC)c(C(=O)c2oc3ccc(Br)cc3c2N)c1,24.2%,7.35% (active),-29.4% (active),38.3%,9.85% (active),-1.02% (active),31.7%,10.9%,32.9%,37.9%
COc1ccc(C2CC(c3cccs3)=NN2c2ccc(S(=O)(=O)NC(=O)NCc3cccc(OC)c3)cc2)cc1 (stereo not given),102%,120%,99.9%,103%,98.1%,96.3%,50%,31%,96.8%,48.3%
NC(=O)NC(=O)/C=C/C(=O)OCCCl,77.5%,90%,80.3%,101%,101%,92.1%,106%,104%,98.6%,100%
COc1cc(Cn2c(-c3nonc3N)nc3ccccc32)ccc1C,19.5%,0.109% (active),-0.424% (active),53.8%,21.6%,24.4%,19.1%,37.9%,42.6%,51.6%
C=CC(=O)N[C@H](/C=C/C(=O)OCC)Cc1ccc(-c2cc(Cl)cc(Cl)c2)cc1,79.2%,86.9%,82.5%,91.1%,79%,60.7%,72.8%,60.9%,86.7%,113%
